Several values for one entry are separate records, joined by “and”; a condition that tells them apart may be missing. Equal values may be shown once. Records with an inconclusive call do not appear. Where a call stands in place of a potency, no number is given. Some structures have more than one record in an assay (separate samples or runs), and their calls can disagree. Unmarked numbers belong to inactive results. Activity calls are given as the source filed them. The call rests on the fitted dose curve; in most records, active means well fitted curve in the direction sought with a large enough effect; inconclusive means small, poorly fitted or top-dose-only effect, or another doubt; inactive means no such curve, though single readings can be large; an effect the other way counts as inactive or inconclusive.
Tested on: Tov112D
Assay: Primary qHTS to identify gynecologic anti-cancer compounds using libraries of approved drugs and bioactive compounds (AID 1345084); further: nearly all actives have a fitted effect of over 55% in size; further: potency means the concentration at half of the fitted maximal effect
Settings: Gynecologic cancer cell panel viability, ATPlite luminescence, 48 h; series mostly up to 57.5 µM
How it was run: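 Measured: luminescence after ATPlite addition (15 min, RT). Exposure: 48 h, 37 C, 5% CO2.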

Compound | Potency
CCN(CC)CCN | inactive
CCNC(=O)NCCCOc1cccc(CN2CCCCC2)c1 | inactive
CCCCCOc1ccccc1/C(=C\SC)n1ccnc1 | inactive
CCOC(=O)c1ccc(O)c(O)c1 | inactive
CN1CCC(N(Cc2cccs2)c2ccccc2)CC1 | inactive
O=C(Nc1ccc(Cl)cc1)Nc1ccc(Cl)c(C(F)(F)F)c1 | 31.6 µM (active)
C=CCOc1cc(Cl)ccc1C(=O)NCCN(CC)CC | inactive
C=CC[N+]1([C@H]2C[C@H]3[C@@H]4CC[C@H]5C[C@H](OC(C)=O)[C@@H](N6CCCCC6)C[C@]5(C)[C@H]4CC[C@]3(C)[C@H]2OC(=O)CC)CCCCC1 | inactive
CCN(CC)CCOc1ccc(/C(=C(\Cl)c2ccccc2)c2ccccc2)cc1 | inactive
O=C(c1ccco1)N1CCNCC1 | inactive
CC(C(O)c1ccccc1)N(C)CCOC(c1ccccc1)c1ccccc1 (stereo unspecified) | inactive
CC(C)C(C)(C)C(C)(C)C(C)(C)S | inactive
C/C(=N\O)[C@@H](C)NCC(C)(C)CN[C@H](C)/C(C)=N/O | inactive
C[C@@H](C1=C(CCN(C)C)Cc2ccccc21)c1ccccn1 | inactive
CCN1C(=O)c2ccccc2C1Nc1ccc(OCCN2CCCCC2)cc1 (stereo unspecified) | inactive
CN(C)CCOC1=Cc2ccccc2Sc2ccc(Cl)cc21 | inactive
Cn1cc(S(C)=O)c(=O)c2ccc(F)cc21 (stereo unspecified) | inactive

Compound | Potency
Nc1ccc(C(=O)N2CC3CC(CN(Cc4ccccc4)C3)C2)cc1 | inactive
O=C(O)c1ccccc1Nc1cc(Cl)ccc1C(=O)O | inactive
Cc1nc2n(c(=O)c1CCN1CCC(C(=O)c3ccc(F)cc3)CC1)CCS2 | inactive
CCC(CN)=C(c1ccccc1)c1ccccc1 | inactive
CN1N=C(C(N)=O)CCC1=O | inactive
CCC(=O)Oc1ccc2c(c1)CC[C@@H]1[C@@H]2CC[C@@]2(C)[C@H]1C[C@@H](OC(=O)CC)[C@@H]2OC(=O)CC | inactive
CN1[C@@H]2CC[C@H]1CC(NC(=O)n1c(=O)[nH]c3ccccc31)C2 (stereo partly specified) | inactive
CCCC(=O)c1cc(O)c(O)cc1O | inactive
CO[C@@H]1[C@@H](OC)[C@H](C)[C@@](O)(CC(=O)O)O[C@H]1[C@H](C)[C@H]1O[C@@]2(CC[C@@](C)([C@H]3CC[C@@](C)([C@@H]4O[C@@H]([C@H]5O[C@](C)(O)[C@H](C)C[C@@H]5C)C[C@@H]4OC4C[C@H](OC)[C@@H](OC)[C@H](C)O4)O3)O2)C[C@H](O)[C@H]1C (stereo partly specified) | 11.2 µM (active)
CCCCCCOC(=O)NC(=N)c1ccc(NCc2nc3cc(C(=O)N(CCC(=O)OCC)c4ccccn4)ccc3n2C)cc1 | inactive
OC(CCCN1CCCCC1)(c1ccccc1)c1ccccc1 | inactive
N#C/C(=C1/SC[C@@H](c2ccc(Cl)cc2Cl)S1)n1ccnc1 | inactive
C[C@H]1C[C@H]2[C@@H]3CCC4=CC(=O)C=C[C@]4(C)[C@H]3C(=O)C[C@]2(C)[C@@]1(O)C(=O)CO | inactive
CC[N+]1(CC)CCC(=C(c2ccccc2)c2ccccc2)C1C (stereo unspecified) | inactive
CC(C)(c1ccc(O)cc1)c1ccc(O)cc1 | inactive
O=c1[nH]sc2cc(Cl)ccc12 | inactive
O=C(OCCN1CCOCC1)c1cccnc1Nc1cccc(C(F)(F)F)c1 | inactive

Tested on: not listed separately
Assay: Drug repurposing screens with cells derived from glioblastoma tumor samples (AID 1345199); further: nearly all actives have a fitted effect of over 40% in size
Settings: GBM patient neurospheres viability, ATP luminescence, 48 h; at 45.9 µM (top of the series); tumour line B
How it was run: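 Primary testing used CD133+ neurospheres from four GBM patients, seven concentrations, 48 h exposure and ATP-based viability; confirmation added three slower-growing patient lines.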

Compound | activity, negative = cell killing
CCNC(=O)NCCCOc1cccc(CN2CCCCC2)c1 | -3.43%
CN1CCC(N(Cc2cccs2)c2ccccc2)CC1 | -22.4%
C=CCOc1cc(Cl)ccc1C(=O)NCCN(CC)CC | -22.9%
C=CC[N+]1([C@H]2C[C@H]3[C@@H]4CC[C@H]5C[C@H](OC(C)=O)[C@@H](N6CCCCC6)C[C@]5(C)[C@H]4CC[C@]3(C)[C@H]2OC(=O)CC)CCCCC1 | -10%
C[C@@H](C1=C(CCN(C)C)Cc2ccccc21)c1ccccn1 | -18.9%
CCN1C(=O)c2ccccc2C1Nc1ccc(OCCN2CCCCC2)cc1 (stereo unspecified) | -27.4%
Cn1cc(S(C)=O)c(=O)c2ccc(F)cc21 (stereo unspecified) | -9.03%
O=C(O)c1ccccc1Nc1cc(Cl)ccc1C(=O)O | -6.14%
CN1[C@@H]2CC[C@H]1CC(NC(=O)n1c(=O)[nH]c3ccccc31)C2 (stereo partly specified) | 3.71%
OC(CCCN1CCCCC1)(c1ccccc1)c1ccccc1 | 9.15%
N#C/C(=C1/SC[C@@H](c2ccc(Cl)cc2Cl)S1)n1ccnc1 | -20.5% and -14.1%

Same assay, conditions: GBM patient neurospheres viability, ATP luminescence, 48 h; at 45.9 µM (top of the series); tumour line D

Compound | activity, negative = cell killing
CCNC(=O)NCCCOc1cccc(CN2CCCCC2)c1 | -22.4%
C=CC[N+]1([C@H]2C[C@H]3[C@@H]4CC[C@H]5C[C@H](OC(C)=O)[C@@H](N6CCCCC6)C[C@]5(C)[C@H]4CC[C@]3(C)[C@H]2OC(=O)CC)CCCCC1 | -23%
Cn1cc(S(C)=O)c(=O)c2ccc(F)cc21 (stereo unspecified) | -4.06%
O=C(O)c1ccccc1Nc1cc(Cl)ccc1C(=O)O | -11.1%
CN1[C@@H]2CC[C@H]1CC(NC(=O)n1c(=O)[nH]c3ccccc31)C2 (stereo partly specified) | -10.2%
OC(CCCN1CCCCC1)(c1ccccc1)c1ccccc1 | -27.2%

Reference: PubChem BioAssay (NCATS)
